According to PubChem BioAssay (Tox21):
Several values for one entry are separate records, joined by “and”; a condition that tells them apart may be missing. Equal entries are not always repeated. Results filed as inconclusive are left out. Where a structure was tested more than once in an assay, its records may differ in their call. Activity calls are given as the source filed them. Unless noted, calls follow the shape of the dose curve; as a rule, active = well fitted curve in the direction sought with a large enough effect in the repeat runs; inconclusive = weak or mixed curves; inactive = no such curve, though single readings can be large; an effect the other way counts as inactive or inconclusive.

Columns and labels:
[1] = qHTS assay to identify small molecule antagonists of the thyroid receptor (TR) signaling pathway - cell viability counter screen (AID 743064); also: nearly all actives have a fitted effect of over 50% in size; also: potency is read from the fitted curve at half-maximal effect
Summary of the method: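 In-well cytotoxicity read by CellTiter-Fluor (30 min, 37 C) following 23.5 h exposure of GH3 cells bearing a TRE-luciferase sensor. Compounds were added alongside 1 nM (final) T3 to drive TR transactivation.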

[2] = qHTS assay to identify small molecule antagonists of the thyroid receptor (TR) signaling pathway (AID 743065); also: nearly all actives have a fitted effect of over 55% in size; also: potency is read from the fitted curve at half-maximal effect; as to activity, negative = inhibition: series mostly up to about 70 µM
Summary of the method: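 Antagonism measured as loss of luciferase signal in GH3 cells stably carrying a TRE-luciferase reporter, co-treated with compound and T3 (1 nM final) for 23.5 h at 37 C. Viability was read in the same well by CellTiter-Fluor.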

[3] = test system: thyroid hormone receptor (rat, GH3 cells); assay: qHTS assay to identify small molecule agonists of the thyroid receptor (TR) signaling pathway (AID 743066; calls by dose curve)
[4] = qHTS assay to identify small molecule antagonists of the estrogen receptor alpha (ER-alpha) signaling pathway - cell viability counter screen (AID 743074; calls by dose curve;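 also: HEK293 cells carrying ER-alpha-UAS-bla reporter stimulated with 17beta-estradiol; nearly all actives have a fitted effect of over 45% in size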)
[5] = qHTS assay to identify small molecule antagonists of the estrogen receptor alpha (ER-alpha) signaling pathway using the BG1 cell line - cell viability counter screen (AID 743081);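 also: compound given together with 17beta-estradiol as the ER stimulus; nearly all actives have a fitted effect of over 45% in size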; also: potency is read from the fitted curve at half-maximal effect; as to activity change, negative = cytotoxicity: series mostly up to about 70 µM
Aromatase (Homo sapiens) = Aromatase (Homo sapiens) (UniProt P11511); assay: qHTS assay to identify aromatase inhibitors (AID 743083); also: series mostly up to about 70 µM; nearly all actives have a fitted effect of over 55% in size
[6] = molecular target: Estrogen receptor (Homo sapiens) (UniProt P03372); assay: qHTS assay to identify small molecule antagonists of the estrogen receptor alpha (ER-alpha) signaling pathway (AID 743069; active = well fitted curve in the direction sought with a large enough effect in the signal ratio in the repeat runs, not every such curve was filed as active; the % refers to the signal ratio; also: potency is read from the fitted curve at half-maximal effect)
Summary of the method: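 ER-alpha-UAS-bla GripTite HEK293 line; 2% charcoal-stripped FBS overnight; plated, 4 hr 37C/5% CO2; cpd in DMSO + 17beta-estradiol, 18 hr 37C; LiveBLAzer B/G FRET substrate 2 hr RT; fluorescence intensity.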

[7] = molecular target: Estrogen receptor (Homo sapiens) (UniProt P03372); assay: qHTS assay to identify small molecule agonists of the estrogen receptor alpha (ER-alpha) signaling pathway (AID 743075; calls by dose curve;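 also: HEK293 GripTite cells with ER-alpha and UAS-driven beta-lactamase reporter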)
[8] = qHTS assay to identify small molecule antagonists of the estrogen receptor alpha (ER-alpha) signaling pathway using the BG1 cell line (AID 743080; calls by dose curve; also: nearly all actives have a fitted effect of over 25% in size; also: potency is read from the fitted curve at half-maximal effect; as to activity change, negative = inhibition: series mostly up to about 70 µM)
Summary of the method: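 Antagonist mode: compounds in DMSO were pinned onto BG1-Luc-4E2 cells alongside 17beta-estradiol agonist, incubated 21.5 h, and ERE-driven luciferase measured with ONE-Glo. Cytotoxicity was multiplexed using CellTiter-Fluor fluorescence.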

[9] = molecular target: Estrogen receptor (Homo sapiens) (UniProt P03372); assay: qHTS assay to identify small molecule agonists of the estrogen receptor alpha (ER-alpha) signaling pathway using the BG1 cell line (AID 743079); also: nearly all actives have a fitted effect of over 20% in size; also: potency is read from the fitted curve at half-maximal effect
% is scaled to controls: 0 for no effect and ±100 for the full control effect.

Aromatase (Homo sapiens), sequence (P11511 whole entry, looked up): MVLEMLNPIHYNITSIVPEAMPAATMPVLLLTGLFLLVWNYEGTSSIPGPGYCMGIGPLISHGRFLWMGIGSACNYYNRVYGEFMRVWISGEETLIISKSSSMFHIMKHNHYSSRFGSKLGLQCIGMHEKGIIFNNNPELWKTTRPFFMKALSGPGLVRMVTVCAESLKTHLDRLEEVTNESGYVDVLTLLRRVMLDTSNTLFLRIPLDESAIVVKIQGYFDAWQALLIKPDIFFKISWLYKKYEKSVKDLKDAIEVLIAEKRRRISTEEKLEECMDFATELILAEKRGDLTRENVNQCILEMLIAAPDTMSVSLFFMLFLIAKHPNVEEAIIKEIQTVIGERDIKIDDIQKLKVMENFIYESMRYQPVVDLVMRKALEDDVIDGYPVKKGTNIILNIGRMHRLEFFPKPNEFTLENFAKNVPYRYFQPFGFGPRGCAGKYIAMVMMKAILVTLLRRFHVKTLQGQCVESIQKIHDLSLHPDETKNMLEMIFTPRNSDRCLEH
Estrogen receptor (Homo sapiens), sequence (P03372 whole entry, looked up): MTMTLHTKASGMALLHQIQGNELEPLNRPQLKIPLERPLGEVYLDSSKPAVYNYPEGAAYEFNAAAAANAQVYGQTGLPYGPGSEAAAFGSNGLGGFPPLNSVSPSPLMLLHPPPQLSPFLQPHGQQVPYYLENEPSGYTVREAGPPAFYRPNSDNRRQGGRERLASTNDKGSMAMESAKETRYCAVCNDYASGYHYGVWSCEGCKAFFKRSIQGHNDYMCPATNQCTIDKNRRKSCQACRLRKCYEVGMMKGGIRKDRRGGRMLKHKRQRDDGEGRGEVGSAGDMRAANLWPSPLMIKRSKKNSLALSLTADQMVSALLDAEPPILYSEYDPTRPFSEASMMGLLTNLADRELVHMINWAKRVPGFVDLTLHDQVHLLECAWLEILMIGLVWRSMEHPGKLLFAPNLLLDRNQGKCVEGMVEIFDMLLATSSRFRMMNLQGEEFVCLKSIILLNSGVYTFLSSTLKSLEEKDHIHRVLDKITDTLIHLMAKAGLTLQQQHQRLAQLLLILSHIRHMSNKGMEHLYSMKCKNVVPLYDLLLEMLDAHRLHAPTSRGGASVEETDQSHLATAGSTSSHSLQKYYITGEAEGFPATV

CCC(Cl)CCC(Cl)C(Cl)CC(Cl)C(Cl)C(Cl)CCl (stereo not drawn)
inactive: Potency [1] | Potency [2] | Potency [3] | Potency [4] | Potency [5] | Potency (Aromatase (Homo sapiens))

O=S(=O)(Oc1ccc(Cl)cc1)c1ccccc1
inactive: Potency [1] | Potency [2] | Potency [3] | Potency [6] | Potency [4] | Potency [7] | Potency [8] | Potency [5] | Potency (Aromatase (Homo sapiens))

C[C@@H](c1ncncc1F)C(O)(Cn1cncn1)c1ccc(F)cc1F (stereo partly drawn)
inactive: Potency [1] | Potency [2] | Potency [3] | Potency [6] | Potency [7] | Potency [9] | Potency [8] | Potency [5] | Potency (Aromatase (Homo sapiens))

CCCCC(CC)CN1C(=O)C2C3C=CC(C3)C2C1=O (stereo not drawn)
inactive: Potency [3] | Potency [4] | Potency [7] | Potency [9] | Potency [8] | Potency [5]
active: Potency [1] 54.5 µM | Potency [2] 48.6 µM

CC/C=C\CCOC(=O)CC
inactive: Potency [1] | Potency [2] | Potency [3] | Potency [4] | Potency [5] | Potency (Aromatase (Homo sapiens))

CN(C)c1ccc(C(c2ccccc2)c2ccc(N(C)C)cc2)cc1
active: Potency [2] 24.3 µM
inactive: Potency [1] | Potency [3] | Potency [4] | Potency [5] | Potency (Aromatase (Homo sapiens))

OCCN1CCN(CCCN2c3ccccc3C=Cc3ccccc32)CC1
active: Potency [1] 6.68 µM and 7.5 µM | Potency [2] 11.9 µM and 26.6 µM
inactive: Potency [3] | Potency [4] | Potency [7] | Potency [9] | Potency [8] | Potency (Aromatase (Homo sapiens))
10.6 µM (active) and inactive: Potency [5]

CCCCC
inactive: Potency [1] | Potency [2] | Potency [3] | Potency [4] | Potency [5]

COCC(C)OC(C)=O (stereo not drawn)
inactive: Potency [1] | Potency [2] | Potency [3] | Potency [6] | Potency [4] | Potency [8] | Potency [5] | Potency (Aromatase (Homo sapiens))

CCCCC(CC)COC(=O)CCCCCCCCC(=O)OCC(CC)CCCC (stereo not drawn)
inactive: Potency [1] | Potency [2] | Potency [3] | Potency [6] | Potency [4] | Potency [7] | Potency [8] | Potency [5] | Potency (Aromatase (Homo sapiens))

COc1ccc(C(=O)Nc2nc3ccccc3c(NCc3ccccc3)c2C#N)cc1
inactive: Potency [1] | Potency [2] | Potency [3] | Potency [4] | Potency [7] | Potency [5]

Cc1ccccc1S(=O)(=O)O
inactive: Potency [1] | Potency [2] | Potency [3] | Potency [4] | Potency [5]

Cn1c(=O)cc(Oc2ccc(F)cc2F)c2cnc(NCC(C)(C)O)nc21
inactive: Potency [1] | Potency [2] | Potency [3] | Potency [6] | Potency [4] | Potency [7] | Potency [5] | Potency (Aromatase (Homo sapiens))
active: Potency [8] 19.3 µM

Cc1oc2c(NC(=O)c3c(Cl)cccc3Cl)cccc2c1C(C)(C)O
inactive: Potency [3] | Potency [7] | Potency [5]
active: Potency [1] 24.3 µM | Potency [2] 7.7 µM | Potency [6] 43.6 µM [inhibitor]

Brc1c2ccccc2c(Br)c2ccccc12
inactive: activity change, negative = cytotoxic [1] 6.61% [at 8.44 µM] | activity, negative = inhibition [2] 5.77% [at 8.44 µM] | activation [3] 0.426% [at 8.08 µM] | activity, negative = inhibition [6] 17% [at 6.71 µM] | activity, negative = cytotoxicity [4] 9.03% [at 6.72 µM] | activation [9] -3.1% [at 8.47 µM] | activity change, negative = inhibition [8] -5.5% [at 8.47 µM] | activity change, negative = cytotoxicity [5] 5.65% [at 8.47 µM]

CC1(c2ccccc2)OC(C(=O)O)=CC1=O (stereo not drawn)
inactive: Potency [1] | Potency [2] | Potency [3] | Potency [4] | Potency [5] | Potency (Aromatase (Homo sapiens))

Brc1c2ccccc2cc2ccccc12
active: Potency [9] 30.9 µM
inactive: Potency [1] | Potency [2] | Potency [3] | Potency [4] | Potency [5]

C[C@H]1C[C@H]2[C@@H]3CCC4=CC(=O)C=C[C@]4(C)[C@@]3(Cl)[C@@H](O)C[C@]2(C)[C@@]1(O)C(=O)CO
inactive: Potency [1] | Potency [2] | Potency [3] | Potency [4] | Potency [7] | Potency [9] | Potency [5] | Potency (Aromatase (Homo sapiens))

CCCCC/C=C\C/C=C\CCCCCCCC(=O)NC(C)c1ccccc1 (stereo not drawn)
inactive: Potency [1] | Potency [2] | Potency [3] | Potency [4] | Potency [7] | Potency [9] | Potency [8] | Potency [5]

ClCCOCCOCCCl
inactive: Potency [1] | Potency [2] | Potency [3] | Potency [4] | Potency [7] | Potency [9] | Potency [8] | Potency [5] | Potency (Aromatase (Homo sapiens))

CC(C)Nc1ccc(NC(C)C)c2c1C(=O)c1ccccc1C2=O
inactive: Potency [1] | Potency [2] | Potency [3] | Potency [6] | Potency [4] | Potency [7] | Potency [9] | Potency [5] | Potency (Aromatase (Homo sapiens))

CCCCCC[C@@H](O)C/C=C\CCCCCCCC(=O)OC
inactive: Potency [1] | Potency [2] | Potency [3] | Potency [4] | Potency [7] | Potency [9] | Potency [8] | Potency [5] | Potency (Aromatase (Homo sapiens))

CCCCCCCCCCCc1ccccc1
inactive: Potency [1] | Potency [2] | Potency [3] | Potency [6] | Potency [7] | Potency [9] | Potency [8] | Potency [5] | Potency (Aromatase (Homo sapiens))

CCc1cc(C2=C(C(=O)O)N(c3ccccc3C(F)(F)F)S(=O)(=O)c3ccccc32)cc2c1OCO2
inactive: Potency [2] | Potency [3] | Potency [4]
active: Potency [1] 2.41 µM

CC1CCC(=O)C1=O (stereo not drawn)
inactive: Potency [1] | Potency [2] | Potency [3] | Potency [4] | Potency [7] | Potency [9] | Potency [8] | Potency [5] | Potency (Aromatase (Homo sapiens))

CCCCCCCCCCCC(=O)OC[C@@H](O)[C@H]1OC[C@H](OCCO)[C@H]1OCCO
inactive: Potency [1] | Potency [2] | Potency [3] | Potency [4] | Potency [7] | Potency [9] | Potency [5]

Cc1cc(C(=O)O)ccc1[N+](=O)[O-]
inactive: Potency [1] | Potency [2] | Potency [3] | Potency [4] | Potency [7] | Potency [9] | Potency [8] | Potency [5] | Potency (Aromatase (Homo sapiens))

O=C(O)C(S)C(S)C(=O)O (stereo not drawn)
active: Potency [1] 26.6 µM | Potency [2] 11.9 µM
inactive: Potency [3] | Potency [4] | Potency [5] | Potency (Aromatase (Homo sapiens))
